Reference: PubChem BioAssay (Tox21)
Inconclusive results are not listed. A call without a number means that no potency is given here. Unmarked numbers belong to inactive results. Calls of active or inactive are those of the source. Calls follow the shape of the dose curve; as a rule, active = well fitted inhibition curve with a large enough effect in the signal ratio in the repeat runs, with a control signal flat; inconclusive = weak or mixed curves, or effect the other way; inactive = flat fitted curve, though single readings scatter; the % refers to the signal ratio.

The molecules below were run against D(2) dopamine receptor (Homo sapiens) (UniProt P14416) (assay: Dopamine D2 receptor (DRD2) small molecule antagonists, cell-based qHTS assay (AID 1963595)). Conditions: HEK293-DRD2 cAMP HTRF antagonist mode; series mostly up to 92.4 µM.
D(2) dopamine receptor (Homo sapiens), sequence (P14416 whole entry, looked up): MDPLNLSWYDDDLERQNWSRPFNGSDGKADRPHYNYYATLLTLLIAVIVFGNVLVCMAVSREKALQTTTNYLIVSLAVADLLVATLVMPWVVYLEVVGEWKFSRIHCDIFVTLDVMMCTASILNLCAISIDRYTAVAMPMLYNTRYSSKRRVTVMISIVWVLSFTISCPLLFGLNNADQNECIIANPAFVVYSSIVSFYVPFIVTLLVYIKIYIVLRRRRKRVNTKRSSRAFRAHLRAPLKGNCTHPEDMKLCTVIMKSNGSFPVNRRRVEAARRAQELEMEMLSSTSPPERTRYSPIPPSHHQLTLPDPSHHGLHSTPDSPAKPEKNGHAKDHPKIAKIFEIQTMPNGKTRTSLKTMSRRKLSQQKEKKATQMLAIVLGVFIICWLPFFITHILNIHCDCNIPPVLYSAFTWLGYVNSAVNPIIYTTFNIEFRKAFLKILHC
Excerpt: National Center for Advancing Translational Sciences [NCATS]
Division of Preclinical Innovation [DPI]
U.S. Environmental Protection Agency [EPA]
National Institutes of Environmental Health Sciences [NIEHS]
National Toxicology Program [NTP]
U.S. Food and Drug Administration [FDA]
DRD2 is the D2 subtype of the dopamine receptor, which is coupled to Gi subtype of G protein-coupled receptor. This G protein-coupled receptor inhibits adenylyl cyclase activity. The DRD2-HEK293 cell line stably expressing D2 dopamine receptor can be used for screening agonists and antagonists of interactions between D2 and its ligands. The Hek293-DRD2 cAMP assay is based on HTRF technology. It measures changes of cAMP accumulation in response to Gi coupled GPCR activation or inhibition.
Tox21 Assay Protocol Summary:
DRD2-Hek293 cells were dispensed at 600 cells/3uL/well in 1536-well white plates using a Multidrop Dispenser. After the assay plates were incubated at a 37 C/5% CO2 incubator for 24 h, 1 uL of Ro20-1724 at final concentration of 0.1 mM was transferred to the assay plate by a Flying Reagent Dispenser. Following Ro20-1724 addition, 23 nL of compound dissolved in DMSO, positive controls or DMSO only was added to the assay plates via Wako pintool station. The assay plates were incubated at room temperature for 10 min. Next, 1 uL of mixture of NKH477 (final concentration at 200 nM) and quinpirole (final concentration at 12 nM) was added into the plates. After the assay plates were incubated at room temperature for an additional 30 min, 2.5 ul/well of cAMP-d2 and 2.5 ul/well of anti-cAMP-cryptate were added respectively into the assay plates using a Flying Reagent Dispenser. The plates were incubated at room temperature for 1 h. The fluorescence intensity in the plates was measured at 340 nm excitation and 665 & 620 nm emission by an Envision plate reader.
Potency is read from the fitted curve at half-maximal effect.

Question: `IC(I)=C(I)I` was tested. Which Potency did it give?
Answer: 54.5 µM (active)

Question: Which Potency does the source give for `O=C(O)c1cc(I)cc(I)c1I` here?
Answer: inactive

Question: Which Potency does the source give for `[Hg+2].[I-].[I-]` here?
Answer: 27.3 µM (active)

Question: For `C1CCC(C2CCCCC2)CC1`, which Potency is on record?
Answer: inactive

Question: For `C[C@]12CC[C@H](O)C[C@H]1CC[C@@H]1[C@@H]2C[C@@H](O)[C@]2(C)[C@@H](C3=CC(=O)OC3)CC[C@]12O`, which Potency is on record?
Answer: inactive

Question: With `CC(=O)c1ccc(-c2ccccc2)cc1` as the molecule, how does the Potency read?
Answer: inactive

Question: With `[F][Sn]([c]1ccccc1)([c]1ccccc1)[c]1ccccc1` as the molecule, how does the Potency read?
Answer: 2.73 µM (active)

Question: With `C=C(C)C(=O)[O][Sn]([CH2]CCC)([CH2]CCC)[CH2]CCC` as the molecule, how does the Potency read?
Answer: 2.43 µM (active)

Question: How did the Potency turn out when `Cc1cccc(C)c1NC1=NCCCS1` was run?
Answer: inactive

Question: For `O=C(O)C(O)C(O)C(=O)O` (stereo not given), which Potency is on record?
Answer: inactive

Question: With `CN1C[C@H](CNC(=O)OCc2ccccc2)C[C@@H]2c3cccc4c3c(cn4C)C[C@H]21` as the molecule, how does the Potency read?
Answer: 10.6 µM (active)

Question: `N[C@@H]1C[C@H]1c1ccccc1` was tested. Which Potency did it give?
Answer: inactive

Question: `c1ccc2c(c1)Sc1ccccc1N2CC1CN2CCC1CC2` (stereo not given) was tested. Which Potency did it give?
Answer: inactive

Question: With `COP(=S)(OC)Oc1ccc(S(N)(=O)=O)cc1` as the molecule, how does the Potency read?
Answer: inactive

Question: `Nc1ccc(Sc2ccc(N)cc2)cc1` was tested. Which Potency did it give?
Answer: inactive

Question: `O=[N+]([O-])c1ccc(Nc2ccccc2)cc1` was tested. Which Potency did it give?
Answer: inactive

Question: `CCCC(C)C1(CC)C(=O)N=C(S)NC1=O` (stereo not given) was tested. Which Potency did it give?
Answer: inactive

Question: Which Potency does the source give for `C=C(Cl)Cl` here?
Answer: inactive

Question: For `O=c1[nH]c(Cl)c(Cl)cc1Cl`, which Potency is on record?
Answer: inactive

Question: `NP(N)(=O)NC(=O)c1ccc(F)cc1` was tested. Which Potency did it give?
Answer: inactive

Question: For `CC(C)CBr`, which Potency is on record?
Answer: inactive

Question: `CCC(C)c1cccc(C(C)CC)c1O` (stereo not given) was tested. Which Potency did it give?
Answer: inactive

Question: With `CC(=O)Nc1ccc2c(c1)Cc1ccccc1-2` as the molecule, how does the Potency read?
Answer: inactive

Question: With `CC(c1ccc(O)cc1)(c1ccc(O)cc1)c1ccc(O)cc1` as the molecule, how does the Potency read?
Answer: inactive

Question: With `O=CNC(N1CCN(C(NC=O)C(Cl)(Cl)Cl)CC1)C(Cl)(Cl)Cl` (stereo not given) as the molecule, how does the Potency read?
Answer: inactive

Question: For `Nc1ccccc1-c1ccccc1`, which Potency is on record?
Answer: inactive

Question: Which Potency does the source give for `CCCCCC[N+](=O)[O-]` here?
Answer: inactive

Question: `Cc1c([N+](=O)[O-])c(C)c([N+](=O)[O-])c(C(C)(C)C)c1[N+](=O)[O-]` was tested. Which Potency did it give?
Answer: inactive

Question: For `[Cl][Hg][c]1ccccc1`, which Potency is on record?
Answer: 13.7 µM (active)

Question: With `O=NN(CCO)CCO` as the molecule, how does the Potency read?
Answer: inactive

Question: With `Cc1ccc2nc3sc(=O)sc3nc2c1` as the molecule, how does the activity change, negative = inhibition read?
Answer: 0.198% [at 18.9 µM]

Question: How did the Potency turn out when `CC1=NNC(=O)N(/N=C/c2cccnc2)C1` was run?
Answer: inactive

Question: For `CCOCn1c(-c2ccc(Cl)cc2)c(C#N)c(Br)c1C(F)(F)F`, which Potency is on record?
Answer: inactive

Question: How did the Potency turn out when `COc1ccccc1N1CCNCC1` was run?
Answer: inactive

Question: `CC(C)(C)NCC(O)c1cc(Cl)c(N)c(Cl)c1` (stereo not given) was tested. Which Potency did it give?
Answer: 0.0021 µM (active)

Question: `CCS(=O)(=O)CCSP(=O)(OC)OC` was tested. Which Potency did it give?
Answer: inactive

Question: With `Clc1ccc(Oc2ccccc2)cc1` as the molecule, how does the Potency read?
Answer: inactive

Question: `CO/N=C(/C1=NOCCO1)c1ccccc1Oc1ncnc(Oc2ccccc2Cl)c1F` was tested. Which Potency did it give?
Answer: inactive

Question: With `Brc1cccc(-c2ccccc2)c1` as the molecule, how does the Potency read?
Answer: inactive

Question: For `CCCSP(=S)(OCC)Oc1ccc(Cl)cc1Cl` (stereo not given), which Potency is on record?
Answer: inactive
